Measured values as given in PubChem BioAssay (EPA / NIEHS).
Active and inactive are the calls of the source. Rule for the calls: active = hit-call score of the fitted dose curve at least 0.9, where 1 is the maximum; inactive = score below 0.9.

Legend:
[1] = ATG_GLI_CIS: Attagene CIS-FACTORIAL HepG2 Assay for human Zinc Finger Protein GLI1 (AID 2282945); details: HepG2, Attagene cis-factorial reporter mRNA, GLI element; actives raise or lower the signal
Method in brief: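 Bidirectional curve fits relative to DMSO, using reporter mRNA levels from RT-PCR plus capillary electrophoresis. Cells were HepG2 transiently carrying cis-regulated reporter constructs, harvested 24 h after dosing.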

[2] = ATG_GRE_CIS: Attagene CIS-FACTORIAL HepG2 Assay for human Glucocorticoid Response Elements (GRE) (AID 2282947); details: HepG2 GRE cis-reporter, Attagene multiplex mRNA; actives raise or lower the signal
Method in brief: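 Multiplexed cis-reporter mRNA induction, HepG2, 24 h post-dose. RT-PCR, FAM-labelled, HpaI-digested amplicons by CE. Bidirectional fit vs DMSO.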

[3] = ATG_ISRE_CIS: Attagene CIS-FACTORIAL HepG2 Assay for human Interferon Regulatory Factor 1 (IRF1) binding to an Interferon-Stimulated Response Element (ISRE) (AID 2282948); details: HepG2 ISRE cis-reporter (Attagene), mRNA transcription readout; actives raise or lower the signal
Method in brief: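 Uses HepG2 liver cells transfected with cis-regulated reporters and measures mRNA 24 h post-dosing through RT-PCR, primer-extension labelling and capillary electrophoresis, with DMSO as negative control.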

[4] = ATG_M_32_CIS: Attagene CIS-FACTORIAL HepG2 Assay for M32 Transcription Factor (Internal Marker) (AID 2282949); details: HepG2 Attagene cis-factorial M32 reporter, mRNA; actives raise or lower the signal;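 note: background control marker of the multiplexed CIS panel rather than a real target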
Method in brief: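 Using DMSO as baseline, bidirectional curve fits were applied to reporter mRNA signals. These came from transiently transfected HepG2 cells exposed for 24 h, with RNA analysed by RT-PCR, FAM primer extension, HpaI digestion and CE.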

[5] = ATG_M_06_CIS: Attagene CIS-FACTORIAL HepG2 Assay for M06 Transcription Factor (Internal Marker) (AID 2282950); details: HepG2 Attagene CIS-FACTORIAL M06 internal marker reporter; actives raise or lower the signal
Method in brief: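 Cells (HepG2, transiently carrying cis-driven reporter units) receive chemical for 24 h before RNA isolation. Reporter cDNA is PCR-amplified, FAM-labelled by primer extension, HpaI-digested and sized on a capillary analyser.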

[6] = target: Hypoxia-inducible factor 1-alpha (Homo sapiens) (UniProt Q16665); experiment: ATG_HIF1a_CIS: Attagene CIS-FACTORIAL HepG2 Assay for human Hypoxia Inducible Factor 1 (HIF1A) (AID 2282951); details: HepG2 Attagene cis-factorial HIF1a reporter transcription; actives raise or lower the signal
Method in brief: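 Fluorescence intensity of capillary-separated, 6-FAM-labelled reporter amplicons gives mRNA induction in HepG2 cells carrying transfected cis-promoter reporter units; cells exposed 24 h, responses fitted up or down from DMSO.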

[7] = target: Hepatocyte nuclear factor 6 (Homo sapiens) (UniProt Q9UBC0); experiment: ATG_HNF6_CIS: Attagene CIS-FACTORIAL HepG2 Assay for human Hepatocyte Nuclear Factor 6 (HNF6) (AID 2282952); details: HepG2 Attagene cis-factorial HNF6 reporter transcription; actives raise or lower the signal
Method in brief: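 Twenty-four-hour chemical treatment of reporter-transfected HepG2 cells precedes RNA isolation, DNase-treated reverse transcription and PCR of reporter sequences. Labelled fragments are sized by capillary electrophoresis and fitted bidirectionally versus DMSO.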

[8] = target: Heat shock factor protein 1 (Homo sapiens) (UniProt Q00613); experiment: ATG_HSE_CIS: Attagene CIS-FACTORIAL HepG2 Assay for human Heat Shock Transcription Factor 1 (HSE) (AID 2282953); details: HepG2 HSE cis-reporter, Attagene RNA transcription; actives raise or lower the signal
Method in brief: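 Liver-derived HepG2 cells carry transiently introduced multiple reporter units governed by cis promoters. Reporter RNA measured 24 h post-dose through reverse transcription, PCR amplification, fluorescent labelling and capillary electrophoresis, normalised to DMSO.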

[9] = ATG_MRE_CIS: Attagene CIS-FACTORIAL HepG2 Assay for human Metal Responsive Element (MRE) (AID 2282954); details: HepG2 MRE cis-reporter transcription, Attagene multiplex; actives raise or lower the signal
Method in brief: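 Multiplexed cis-reporter assay in human HepG2 liver cells, 24 h incubation with test chemical. Reporter transcripts measured by RT-PCR and capillary electrophoresis; values from bidirectional curve fitting versus DMSO.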

[10] = ATG_PBREM_CIS: Attagene CIS-FACTORIAL HepG2 Assay for human Phenobarbital-responsive Enhancer Module (PBREM) (AID 2282955); details: HepG2 PBREM cis-reporter, Attagene multiplexed transcription; actives raise or lower the signal
Method in brief: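 Cells were transfected with cis-element reporter units and treated for 24 h, after which RNA was extracted and reporter transcripts measured by RT-PCR and capillary electrophoresis.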

[11] = target: Paired box protein Pax-6 (Homo sapiens) (UniProt P26367); experiment: ATG_Pax6_CIS: Attagene CIS-FACTORIAL HepG2 Assay for human Paired Box 6 (PAX6) (AID 2282956); details: HepG2 CIS-FACTORIAL PAX6 reporter transcription, RNA readout; actives raise or lower the signal
Method in brief: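 DMSO-referenced bidirectional fits of reporter mRNA fluorescence; HepG2 with transient cis-promoter MRTUs, 24 h post-dose, RT-PCR plus capillary electrophoresis detection.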

[12] = ATG_PXRE_CIS: Attagene CIS-FACTORIAL HepG2 Assay for human Pregnane X Receptor Element (PXRE) (AID 2282957); details: HepG2 Attagene CIS-FACTORIAL PXRE reporter, mRNA; actives raise or lower the signal
Method in brief: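 Bidirectional activity, baselined to DMSO, derived from reporter mRNA fluorescence (RT-PCR plus capillary electrophoresis) in HepG2 cells bearing cis-promoter reporter units, 24 h exposure.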

[13] = ATG_PPRE_CIS: Attagene CIS-FACTORIAL HepG2 Assay for human Peroxisome Proliferator-activated Response Element (PPRE) (AID 2282958); details: HepG2 PPRE cis-element reporter, Attagene transcription factor profiling; actives raise or lower the signal
Method in brief: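 In this cell-based multiplex, a PPRE cis element drives a reporter sequence in transiently transfected HepG2 cells. Following 24 h treatment, labeled cDNA amplicons are sized and quantified by capillary electrophoresis, with DMSO defining baseline.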

[14] = ATG_Sox_CIS: Attagene CIS-FACTORIAL HepG2 Assay for human SRY-box transcription factor (SOX) (AID 2282960); details: HepG2 Attagene cis-factorial SOX reporter, mRNA; actives raise or lower the signal
Method in brief: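 Measures mRNA induction of a SOX1-associated reporter in HepG2 after 24 h dosing. Fluorescently labelled RT-PCR fragments are separated by capillary electrophoresis, and gain or loss relative to DMSO control is fitted.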

[15] = target: Transcription factor Sp1 (Homo sapiens) (UniProt P08047); experiment: ATG_Sp1_CIS: Attagene CIS-FACTORIAL HepG2 Assay for human Specificity Protein 1 (Sp1) (AID 2282961); details: HepG2 Sp1 cis-reporter transcription, actives raise or lower the signal
Method in brief: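 Cells: HepG2, transiently transfected with cis-regulated multiplexed reporters. Exposure: 24 h. Detection: reporter transcripts amplified, fluorescently labeled, restriction-digested and sized by capillary electrophoresis. Analysis: bidirectional fit relative to DMSO.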

[16] = ATG_SREBP_CIS: Attagene CIS-FACTORIAL HepG2 Assay for human Sterol Regulatory Element Binding (SREBP) (AID 2282962); details: HepG2 Attagene cis-factorial SREBP reporter, mRNA; actives raise or lower the signal
Method in brief: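 In this cis-format assay, HepG2 liver cells express reporters controlled by promoter elements responsive to native transcription factors. Exposure lasts 24 h; reporter mRNA fluorescence from capillary electrophoresis gives the signal, fitted bidirectionally against DMSO.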

[17] = ATG_TA_CIS: Attagene CIS-FACTORIAL HepG2 Assay for human TA Basal Promoter (AID 2282964); details: HepG2 Attagene CIS-factorial TA basal promoter reporter; actives raise or lower the signal
Method in brief: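 Background internal-marker endpoint from a 52-component HepG2 cis-reporter panel. Cells treated 24 h; reporter transcripts quantified via RT-PCR and CE fluorescence against DMSO baseline.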

[18] = ATG_RORE_CIS: Attagene CIS-FACTORIAL HepG2 Assay for human RAR-related Orphan Receptor Element (RORE) (AID 2282959); details: HepG2 Attagene cis-factorial RORE reporter, mRNA; actives raise or lower the signal
Method in brief: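 Endogenous factor activity at a cis response element is read as reporter transcript levels in HepG2 cells, 24 h post-dose. Transcripts are quantified by RT-PCR with capillary electrophoresis, and data fitted in both directions against DMSO.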

[19] = target: Signal transducer and activator of transcription 3 (Homo sapiens) (UniProt P40763); experiment: ATG_STAT3_CIS: Attagene CIS-FACTORIAL HepG2 Assay for human Signal Transducer and Activator of Transcription 3 (STAT3) (AID 2282963); details: HepG2, Attagene cis-factorial STAT3 reporter transcription; actives raise or lower the signal
Method in brief: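 Cis-factorial format: endogenous transcription factors in HepG2 drive transfected reporter units. After 24 h treatment, reporter RNA was reverse-transcribed, amplified, FAM-labelled and HpaI-digested before CE analysis; activity scored in both directions against DMSO.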

[20] = target: Bile acid receptor (Homo sapiens) (UniProt Q96RI1); experiment: ATG_IR1_CIS: Attagene CIS-FACTORIAL HepG2 Assay for human Nuclear Receptor Subfamily 1 Group H Member 4 (NR1H4), IR1 submotif (AID 2282946); details: IR1 reporter transcription, actives raise or lower the signal
Method in brief: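 HepG2 cells transiently transfected with multiplexed cis-element reporter units read endogenous transcription factor activity. After 24 h compound exposure, reporter mRNA was quantified by RT-PCR, fluorescent labelling, HpaI digestion and capillary electrophoresis; bidirectional fitting versus DMSO baseline.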

Measured: AC50

Chain of Signal transducer and activator of transcription 3 (Homo sapiens) (P40763 whole entry, looked up): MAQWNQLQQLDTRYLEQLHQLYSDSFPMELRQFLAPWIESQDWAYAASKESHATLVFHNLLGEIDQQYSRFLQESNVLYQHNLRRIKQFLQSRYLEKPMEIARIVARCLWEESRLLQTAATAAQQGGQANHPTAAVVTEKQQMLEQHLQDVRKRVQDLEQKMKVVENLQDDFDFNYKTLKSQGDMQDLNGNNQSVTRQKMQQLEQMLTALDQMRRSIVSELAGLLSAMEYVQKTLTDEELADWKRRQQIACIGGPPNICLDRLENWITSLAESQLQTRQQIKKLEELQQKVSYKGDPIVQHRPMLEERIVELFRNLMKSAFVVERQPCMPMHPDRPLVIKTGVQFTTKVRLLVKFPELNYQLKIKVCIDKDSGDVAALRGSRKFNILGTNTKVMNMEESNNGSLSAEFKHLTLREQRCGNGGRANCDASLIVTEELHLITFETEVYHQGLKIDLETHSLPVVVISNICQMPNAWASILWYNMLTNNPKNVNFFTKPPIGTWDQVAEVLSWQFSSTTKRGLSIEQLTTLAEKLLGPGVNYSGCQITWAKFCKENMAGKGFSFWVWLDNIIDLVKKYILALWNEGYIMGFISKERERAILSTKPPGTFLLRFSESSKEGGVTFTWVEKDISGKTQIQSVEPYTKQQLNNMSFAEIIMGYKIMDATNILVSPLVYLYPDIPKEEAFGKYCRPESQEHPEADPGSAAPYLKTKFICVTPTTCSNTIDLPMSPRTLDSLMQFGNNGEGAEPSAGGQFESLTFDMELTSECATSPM
Chain of Hepatocyte nuclear factor 6 (Homo sapiens) (Q9UBC0 whole entry, looked up, the tested form may be a part): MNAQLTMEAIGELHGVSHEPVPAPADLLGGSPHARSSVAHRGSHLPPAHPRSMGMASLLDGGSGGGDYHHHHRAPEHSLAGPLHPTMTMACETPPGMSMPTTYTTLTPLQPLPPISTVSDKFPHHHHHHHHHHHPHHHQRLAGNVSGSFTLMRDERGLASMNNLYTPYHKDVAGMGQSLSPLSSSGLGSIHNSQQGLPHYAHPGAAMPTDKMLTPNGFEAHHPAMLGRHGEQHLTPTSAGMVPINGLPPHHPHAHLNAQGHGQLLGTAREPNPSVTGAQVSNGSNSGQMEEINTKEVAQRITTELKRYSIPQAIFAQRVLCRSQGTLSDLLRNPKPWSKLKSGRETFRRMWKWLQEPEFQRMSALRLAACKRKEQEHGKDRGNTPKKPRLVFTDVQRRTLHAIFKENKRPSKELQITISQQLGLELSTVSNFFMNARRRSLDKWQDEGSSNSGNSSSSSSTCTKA
Chain of Hypoxia-inducible factor 1-alpha (Homo sapiens) (Q16665 whole entry, looked up): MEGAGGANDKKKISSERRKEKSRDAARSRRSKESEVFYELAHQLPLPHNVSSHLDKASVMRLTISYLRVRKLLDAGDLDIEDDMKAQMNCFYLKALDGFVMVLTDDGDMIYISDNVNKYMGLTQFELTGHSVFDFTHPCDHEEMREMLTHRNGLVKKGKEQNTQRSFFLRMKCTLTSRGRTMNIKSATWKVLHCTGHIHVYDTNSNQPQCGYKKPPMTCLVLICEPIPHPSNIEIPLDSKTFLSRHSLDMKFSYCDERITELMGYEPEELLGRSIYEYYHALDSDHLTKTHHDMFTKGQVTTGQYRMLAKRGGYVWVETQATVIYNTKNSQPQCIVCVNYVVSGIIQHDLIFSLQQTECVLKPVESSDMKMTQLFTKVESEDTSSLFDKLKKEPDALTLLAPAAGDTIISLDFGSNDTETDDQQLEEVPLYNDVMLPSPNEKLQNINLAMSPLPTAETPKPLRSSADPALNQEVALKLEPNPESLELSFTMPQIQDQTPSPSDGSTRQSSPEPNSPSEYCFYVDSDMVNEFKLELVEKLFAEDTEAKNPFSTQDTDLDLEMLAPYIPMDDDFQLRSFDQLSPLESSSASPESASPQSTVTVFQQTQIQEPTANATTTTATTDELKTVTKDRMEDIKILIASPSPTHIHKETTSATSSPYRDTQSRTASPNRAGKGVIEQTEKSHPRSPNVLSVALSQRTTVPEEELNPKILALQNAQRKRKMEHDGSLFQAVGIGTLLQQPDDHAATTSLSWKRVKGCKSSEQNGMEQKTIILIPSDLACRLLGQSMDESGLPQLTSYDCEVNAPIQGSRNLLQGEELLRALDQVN
Chain of Paired box protein Pax-6 (Homo sapiens) (P26367 whole entry, looked up): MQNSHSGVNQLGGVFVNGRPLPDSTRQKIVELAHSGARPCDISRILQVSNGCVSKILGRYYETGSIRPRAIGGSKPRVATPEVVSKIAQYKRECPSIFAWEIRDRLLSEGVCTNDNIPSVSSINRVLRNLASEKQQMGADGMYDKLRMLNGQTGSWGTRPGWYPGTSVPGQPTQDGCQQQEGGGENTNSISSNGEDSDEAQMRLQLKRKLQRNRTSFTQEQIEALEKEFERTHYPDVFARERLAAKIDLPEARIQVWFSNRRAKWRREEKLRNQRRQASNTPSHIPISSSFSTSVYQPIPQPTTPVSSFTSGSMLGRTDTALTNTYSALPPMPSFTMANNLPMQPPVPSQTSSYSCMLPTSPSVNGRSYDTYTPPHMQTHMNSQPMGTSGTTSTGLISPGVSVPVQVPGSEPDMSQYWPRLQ
Chain of Transcription factor Sp1 (Homo sapiens) (P08047 whole entry, looked up): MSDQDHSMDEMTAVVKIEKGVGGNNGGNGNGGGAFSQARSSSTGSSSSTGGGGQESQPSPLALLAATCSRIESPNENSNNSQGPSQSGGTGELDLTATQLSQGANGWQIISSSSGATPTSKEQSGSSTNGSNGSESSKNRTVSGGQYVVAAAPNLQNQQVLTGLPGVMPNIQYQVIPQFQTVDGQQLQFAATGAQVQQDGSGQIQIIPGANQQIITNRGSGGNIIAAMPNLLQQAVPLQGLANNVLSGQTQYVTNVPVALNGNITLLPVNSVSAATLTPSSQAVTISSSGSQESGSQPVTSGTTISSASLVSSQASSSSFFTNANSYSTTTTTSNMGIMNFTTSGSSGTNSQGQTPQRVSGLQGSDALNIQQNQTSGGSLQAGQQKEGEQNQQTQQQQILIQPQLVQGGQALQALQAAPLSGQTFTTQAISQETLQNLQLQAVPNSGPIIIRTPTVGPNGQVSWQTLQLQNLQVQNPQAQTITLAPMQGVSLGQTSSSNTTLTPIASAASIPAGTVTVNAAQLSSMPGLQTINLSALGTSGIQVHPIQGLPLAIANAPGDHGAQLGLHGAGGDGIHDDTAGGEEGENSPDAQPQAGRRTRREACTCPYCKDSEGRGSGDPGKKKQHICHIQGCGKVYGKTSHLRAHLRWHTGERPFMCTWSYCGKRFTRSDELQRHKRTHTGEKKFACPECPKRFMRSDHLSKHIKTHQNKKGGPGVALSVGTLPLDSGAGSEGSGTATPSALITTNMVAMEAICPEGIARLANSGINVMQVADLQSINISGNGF
Chain of Heat shock factor protein 1 (Homo sapiens) (Q00613 whole entry, looked up): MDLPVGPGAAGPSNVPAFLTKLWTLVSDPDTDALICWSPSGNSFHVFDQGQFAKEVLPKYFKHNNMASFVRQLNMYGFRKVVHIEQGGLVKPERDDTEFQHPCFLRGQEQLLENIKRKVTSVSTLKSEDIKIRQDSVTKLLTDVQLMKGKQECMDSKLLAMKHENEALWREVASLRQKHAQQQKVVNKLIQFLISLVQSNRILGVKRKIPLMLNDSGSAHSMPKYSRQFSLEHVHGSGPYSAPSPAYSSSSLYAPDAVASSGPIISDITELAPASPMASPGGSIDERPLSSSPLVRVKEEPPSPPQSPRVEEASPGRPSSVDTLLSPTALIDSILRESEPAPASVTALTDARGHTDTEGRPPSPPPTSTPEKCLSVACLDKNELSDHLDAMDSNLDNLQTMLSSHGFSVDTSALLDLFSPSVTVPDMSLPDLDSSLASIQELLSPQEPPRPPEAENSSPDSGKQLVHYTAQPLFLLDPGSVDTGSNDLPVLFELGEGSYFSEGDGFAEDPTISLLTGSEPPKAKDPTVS
Chain of Bile acid receptor (Homo sapiens) (Q96RI1 whole entry, looked up): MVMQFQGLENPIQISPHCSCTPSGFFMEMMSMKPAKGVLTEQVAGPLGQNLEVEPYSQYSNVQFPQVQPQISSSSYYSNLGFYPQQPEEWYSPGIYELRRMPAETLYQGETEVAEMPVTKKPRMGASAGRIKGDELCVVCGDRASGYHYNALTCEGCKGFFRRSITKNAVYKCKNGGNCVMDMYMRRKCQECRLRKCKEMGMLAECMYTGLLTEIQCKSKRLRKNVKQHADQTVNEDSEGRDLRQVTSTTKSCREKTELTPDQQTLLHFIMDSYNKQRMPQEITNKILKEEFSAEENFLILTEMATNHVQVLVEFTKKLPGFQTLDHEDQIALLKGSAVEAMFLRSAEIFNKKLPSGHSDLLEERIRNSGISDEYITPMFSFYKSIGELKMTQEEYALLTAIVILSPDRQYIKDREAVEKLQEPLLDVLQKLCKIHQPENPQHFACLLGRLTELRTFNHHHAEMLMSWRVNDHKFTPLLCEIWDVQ

CC/C=C\CCOC(C)OCC (centres undefined)
not listed: [18] | [19] | [20]
inactive: all other assays above

CCC=C(C)C=O
active: [12] 24.7 µM
not listed: [20]
inactive: all other assays above

CCC(C)(C)c1cc(O)c(C(C)(C)CC)cc1O
inactive: [4] | [5] | [10] | [12] | [13] | [18] | [19] | [17]
active: [1] 6.82 µM | [2] 24.8 µM | [3] 20.2 µM | [6] 10.7 µM | [7] 30 µM | [8] 49.3 µM | [9] 16.2 µM | [11] 68.9 µM | [15] 4.19 µM | [16] 4.61 µM

CCCOC(=O)CC
not listed: [19] | [20]
inactive: all other assays above

CC12CCC(C1)C(C)(C)C2O (centres undefined)
not listed: [2] | [5] | [18]
inactive: all other assays above

CCCCCCCCOC(=O)c1ccc(O)cc1
active: [12] 13.4 µM
not listed: [13] | [18] | [20]
inactive: all other assays above

OC[C@H]1O[C@@H](O[C@H]2[C@H](O)[C@@H](O)[C@H](O)O[C@@H]2CO)[C@H](O)[C@@H](O)[C@H]1O
not listed: [18] | [20]
inactive: all other assays above
